Out of some 310,000 compounds screened, about 14,000 (4.5%) showed an effect of 50% or more. Effects have a minus sign here. The sample holds strong results, similar compounds and a random draw of the others, so the mix is not that of the screen.
Target: human ether-à-go-go-related gene (hERG) potassium channel (human, UniProt Q12809)
Assay: primary screen, population patch clamp on CHO cells stably expressing hERG; higher = less effect of the substance
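Also: peak tail current of the secondary pulse compared with the same well before compound.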

Sequence of human ether-à-go-go-related gene (hERG) potassium channel (Q12809 whole entry, looked up): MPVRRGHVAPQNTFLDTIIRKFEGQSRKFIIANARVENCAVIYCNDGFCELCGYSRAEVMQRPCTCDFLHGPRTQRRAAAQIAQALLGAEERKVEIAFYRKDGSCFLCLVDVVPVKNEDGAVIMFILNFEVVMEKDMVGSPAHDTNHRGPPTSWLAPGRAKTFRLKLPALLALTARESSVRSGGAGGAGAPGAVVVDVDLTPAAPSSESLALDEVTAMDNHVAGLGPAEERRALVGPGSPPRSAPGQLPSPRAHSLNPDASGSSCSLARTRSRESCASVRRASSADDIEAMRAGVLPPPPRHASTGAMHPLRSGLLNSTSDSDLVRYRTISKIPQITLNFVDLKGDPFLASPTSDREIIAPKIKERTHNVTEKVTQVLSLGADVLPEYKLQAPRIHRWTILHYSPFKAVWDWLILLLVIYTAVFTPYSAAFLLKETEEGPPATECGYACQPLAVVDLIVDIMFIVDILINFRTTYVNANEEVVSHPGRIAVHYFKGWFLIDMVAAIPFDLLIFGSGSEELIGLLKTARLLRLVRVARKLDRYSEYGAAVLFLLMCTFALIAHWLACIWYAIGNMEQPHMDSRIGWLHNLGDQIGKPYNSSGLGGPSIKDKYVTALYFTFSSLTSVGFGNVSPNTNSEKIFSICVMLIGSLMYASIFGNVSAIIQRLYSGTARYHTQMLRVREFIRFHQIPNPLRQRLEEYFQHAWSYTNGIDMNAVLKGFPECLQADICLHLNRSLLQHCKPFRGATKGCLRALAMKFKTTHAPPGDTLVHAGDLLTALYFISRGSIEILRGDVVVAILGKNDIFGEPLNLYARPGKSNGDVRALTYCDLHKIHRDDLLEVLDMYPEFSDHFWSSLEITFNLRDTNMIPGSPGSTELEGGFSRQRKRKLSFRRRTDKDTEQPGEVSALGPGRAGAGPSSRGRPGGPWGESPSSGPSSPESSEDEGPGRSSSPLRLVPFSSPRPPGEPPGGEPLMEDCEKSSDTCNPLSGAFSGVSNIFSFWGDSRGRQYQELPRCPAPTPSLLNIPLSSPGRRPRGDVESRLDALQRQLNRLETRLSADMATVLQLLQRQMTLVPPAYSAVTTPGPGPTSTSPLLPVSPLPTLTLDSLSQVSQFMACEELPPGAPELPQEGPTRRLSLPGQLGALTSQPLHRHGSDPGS

| Structure (SMILES) | hERG current change (%, negative = inhibition) at 10uM [%] |
| --- | --- |
| CCN(CC)CCn1c(=S)[nH]c2ccc(Cl)cc2c1=O | -60.8 |
| CC1(C)CC(CNCCC(c2ccc(F)cc2)c2ccco2)CCO1 (stereo not drawn) | -62.5 |
| Nc1ccc(Br)c[n+]1Cc1cccc2cccnc12.[Br-] | -51.6 |
| CCOc1ccc(-n2c(=O)c3c4c(sc3n(CC(=O)NCCCOC)c2=O)CCCCC4)cc1 | -1.22 |
| Cc1cc(=O)n2c3ccccc3n(CC(O)CN3CCCC3)c2c1C#N (stereo not drawn) | -44.8 |
| Cc1ccc(C(=O)N2CCCC2)cc1S(=O)(=O)N1CCOCC1 | 1.43 |
| COc1ccc(C2CC(C(F)(F)F)n3nc(C(=O)Nc4ccc5c(c4)OCO5)cc3N2)cc1 (stereo not drawn) | 10.5 |
| NC(=O)CN1CCN(Cc2ccc3c(c2)OCO3)CC1 | 30.6 |
| Cc1cc(C)c(C)c(OCC(=O)N2CCN(c3ccccn3)CC2)c1 | -33.6 |
| CCCN1CCN(C(=O)c2oc3ccccc3c2NC(=O)C2CC2)CC1 | -42.6 |
| O=C(CNC(=O)OCc1ccccc1)NCC(=O)Nc1ccc(Br)cc1C(=O)c1ccccc1 | -56 |
| O=C(OCC(=O)c1ccc(Cl)s1)c1ccc(CO)cc1 | -2.65 |
| CCOc1ccc(C(=O)COC(=O)Cn2cnc3c2c(=O)n(C)c(=O)n3C)cc1 | -13.5 |
| CC(=O)Nc1ccc(NC(=O)COC(=O)c2ccccc2SCC(=O)N2CCCC2)cc1 | 5.48 |
| O=C(NC(Cc1c[nH]c2ccccc12)C(=O)OCC(=O)c1cccc2ccccc12)c1cccs1 (stereo not drawn) | 0.359 |
| O=C(COc1cc2oc(=O)c3c(c2cc1Cl)CCC3)NCC1CCC(C(=O)O)CC1 (stereo not drawn) | 5.36 |
| COc1ccc(C(CNC(=O)c2cc3c(s2)CCCC3)N2CCOCC2)cc1 (stereo not drawn) | -23.5 |
| O=C(O)c1c(-n2cccc2)sc2c1CCCC2 | 24.4 |
| COc1cc(NC(=O)[C@@H](NC(=O)c2ccco2)C(C)C)c(OC)cc1NC(=O)c1ccccc1 | -36 |
| O=C(NCC(c1ccco1)N1CCOCC1)c1cccc([N+](=O)[O-])c1 (stereo not drawn) | 12.7 |
| CC(C)NC(=O)C1CCN(Cc2cnn(-c3ccccc3)c2-n2cccc2)CC1 | -8.99 |
| Cc1ccc(C2NC(=O)c3c(sc4c3CCN(C)C4)N2)s1 (stereo not drawn) | -36.8 |
| Cl.O=C(CCN1CCc2ccccc2C1)c1ccc2c(c1)OCCO2 | -32.2 |

| Structure (SMILES) | hERG current change (%, negative = inhibition) at 10uM [%] |
| --- | --- |
| c1cncc(CNc2ncnc3sccc23)c1 | 17.8 |
| O=C(COC(=O)c1ccc(F)cc1F)Nc1cccnc1Cl | -56.3 |
| COc1ccc(NC(=O)CSc2nc3c(c(-c4cccs4)c2C#N)CN(C)CC3)cc1OC | 1.65 |
| O=C(CN1CCN(S(=O)(=O)c2ccc(F)c(F)c2)CC1)Nc1ccccc1C(=O)NC1CC1 | -72.3 |
| COc1ccc(OC)c(NC(=S)NCc2cccs2)c1 | -18.3 |
| Cc1ccc(N(CCC#N)C(=O)CSc2nnc3ccccn23)cc1 | -8.44 |
| CS(=O)(=O)c1ccc(Cl)c(NC(=O)C2CC(=O)N(Cc3ccco3)C2)c1 (stereo not drawn) | 9.79 |
| CCC(=O)N1CCN(c2ccc(NC(=O)c3cc4ccccc4o3)cc2Cl)CC1 | -67.7 |
| COc1ccc(C2C(C(=O)N3CCN(c4ccccn4)CC3)CCC(=O)N2c2ccc(OC)cc2)cc1 (stereo not drawn) | -47.3 |
| Cc1ccc(OCC(O)CN2CCN(c3ccc(C)cc3)CC2)cc1 (stereo not drawn) | -28 |
| O=C(O)/C(=C\c1cn(-c2ccccc2)nc1-c1cccnc1)NC(=O)c1ccccc1 | 7.21 |
| C=CCNC(=O)NC(=O)COn1nnc2ccc(S(=O)(=O)N(C)C)cc21 | 5.69 |
| Cc1ccc2cccc(Oc3ncnc4scc(-c5ccc(Cl)cc5)c34)c2n1 | 3.87 |
| CN(C)CCCN(C(=O)c1ccc(S(=O)(=O)N2CCc3ccccc3C2)cc1)c1nc2c(F)cccc2s1.Cl | 4.85 |
| COc1ccc(C(=O)Nc2ccc(CN3CCOCC3)cc2)cc1 | -1.82 |
| O=C(Nc1cccc(S(=O)(=O)N2CCCCCC2)c1)C1CCC1 | -57.4 |
| Cc1ccc(NC(=O)CCNC(=O)c2ccc([N+](=O)[O-])cc2)cc1C | -0.694 |
| O=C(Nc1ccc(S(=O)(=O)N2CCCC2)cc1)c1ccccc1 | -7.24 |
| CC(=O)n1cc([C@H]2C=C(C(=O)N3CCN(Cc4ccccc4)CC3)O[C@@H](OCCCCO)C2)c2ccccc21 | -42.5 |
| COc1ccc(N2CCN(c3cc(C)nc4ccc(OC)cc34)CC2)cc1 | -69.1 |
| CN(Cc1ccco1)C(=O)c1ccc(OC2CCN(Cc3ccccn3)CC2)cc1 | -6.63 |
| Cc1ccc(CNC(=O)CNC(=O)c2ccc(Br)o2)cc1 | 5.03 |

Reference: publication PMC4336329 (PLoS ONE, 2015)
